Results as given in PubChem BioAssay.
Active and inactive are the calls of the source.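 Rule for the calls: active = inhibition at or above 50% relative to wild type and mutant plate controls; inactive = inhibition below 50%.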

Test: loss of swimming-algae plug formation – whole organism, Chlamydomonas reinhardtii, WT vs cilia-less mutant, absorbance, 96-well, primary screen (AID 463189);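 note: 0% = wild type cc124 cells in DMSO and 100% = ciliumless bld1 mutant cells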
Conditions: Chlamydomonas reinhardtii gravitaxis, OD600 absorbance, 2 days; at 10 µM; stronger effect = higher value

| SMILES | inhibition |
| --- | --- |
| Oc1cc2c(c(Cl)c1O)CCNCC2c1ccccc1 (centres undefined) | 6.8% (inactive) |
| Nc1ncnc2c1ncn2[C@@H]1O[C@H](COP(=O)(O)OP(=O)(O)OP(=O)(O)OP(=O)(O)OC[C@@H]2O[C@H](n3cnc4c(N)ncnc43)C(O)[C@@H]2O)[C@H](O)C1O (some centres undefined) | 15% (inactive) |
| CN1CCc2cc(O)c(O)cc2C(c2ccccc2)C1 (centres undefined) | 2.5% (inactive) |
| C[C@H]1O[C@@H](n2cc(F)c(=O)[nH]c2=O)[C@H](O)[C@@H]1O | 2.48% (inactive) |
| COc1cccc(C(=O)NCCN2CCN(c3ccc(Cl)cc3)CC2)c1 | 0.497% (inactive) |
| CCCn1c(=O)c2[nH]c(-c3ccc(S(=O)(=O)O)cc3)nc2n(CCC)c1=O | 1.25% (inactive) |
| CN1C2CCC1CC(OC(c1ccccc1)c1ccccc1)C2 (centres undefined) | 1.86% (inactive) |
| CNC(=O)[C@H]1O[C@@H](n2cnc3c(NCc4ccc(I)cc4)nc(Cl)nc32)[C@H](O)[C@@H]1O | 0.705% (inactive) |
| NC(N)=NC(=O)c1nc(Cl)c(N2CCCCCC2)nc1N | -1.07% (inactive) |
| CCCCCCCCCCCCCCSCC(=O)O | 7.96% (inactive) |
| N.N.N.N.N.N.N.N.N.N.N.N.N.N.O.O.[Cl-].[Cl-].[Cl-].[Cl-].[Cl-].[Cl-].[Ru+4].[Ru+5].[Ru+5] | 97.5% (active) |
| Cn1cnc([N+](=O)[O-])c1Sc1ncnc2nc[nH]c12 | -2.23% (inactive) |
| O=c1cc(-c2ccccc2)[nH]c2nc(Cl)ccc12 | 6.49% (inactive) |
| CCN1C(=O)C=CC1=O | -6.91% (inactive) |
| O=C(Nc1ccccc1)c1cc([N+](=O)[O-])ccc1Cl | 2.4% (inactive) |
| O=C(O)c1cccnc1C(=O)O | 3.76% (inactive) |
| O=c1c(-c2ccc(O)cc2)coc2cc(O)cc(O)c12 | -5.08% (inactive) |
| CCCOc1ccccc1-c1nc2n[nH]nc2c(=O)[nH]1 | -8.54% (inactive) |
| c1cc(CN2CCCCC2)cc(OCCCNc2nc3ccccc3s2)c1 | 26.8% (inactive) |
| O=C(O)c1cc([N+](=O)[O-])ccc1NCCCc1ccccc1 | 9.38% (inactive) |
| C/C(=C\c1ccc(C(=O)O)cc1)c1ccc2c(c1)C(C)(C)CCC2(C)C | 9.5% (inactive) |
| CSc1ccc2c(c1)C(N1CCN(C)CC1)Cc1ccccc1S2 (centres undefined) | 0.427% (inactive) |
| O=C(/C=C/c1ccc(O)cc1)c1ccc(O)cc1O | 2.79% (inactive) |
| Cc1cc(N)c2ccccc2[n+]1CCCCCCCCCCCCCC[n+]1c(C)cc(N)c2ccccc21 | 154% (active) |
